Laboratory results reported in PubChem BioAssay AID652175 (National Center for Advancing Translational Sciences (NCATS), 2013).
Records with an inconclusive call do not appear. Entries that show only a call come without a potency. Activity calls are given as the source filed them. Calls come from the whole dose curve; as a rule, active = well fitted inhibition curve with a large enough effect; inconclusive = small, poorly fitted or top-dose-only effect; inactive = no such curve, though single readings can be large or run the other way.

Assay: qHTS Assay for Lipid Storage Modulators: S3 Assay against Probe and Analogs
Conditions: Drosophila S3 cells, BODIPY lipid droplet fluorescence, 18-24 h, oleic acid added to induce droplets; series mostly up to 46.1 µM
Procedure, shortened: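 Drosophila S3 cells, 5,000/well, dosed with compounds (0.46% DMSO final) and oleic acid to induce lipid droplets, 18-24 h at 25 °C. BODIPY 493/503 and Cell Tracker Red read by laser-scanning cytometry; % activity relative to 20 uM Triacsin C.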

SMILES | Potency
CCOc1ccc(CCNC(=O)c2cnon2)cc1OCC | inactive
O=C(NCCc1ccc2c(c1)OCO2)c1cc2sccc2n1Cc1ccccc1 | inactive
COc1ccc(-n2ncc3c2CCCC3NC(=O)c2ccccn2)cc1 (stereo not drawn) | 1.3 nM (active)
CCOc1ccc(CCNC(C)=O)cc1OCC | inactive
Cc1ccc(NC(=O)c2ccc(CN3CCN(C)CC3)cc2)cc1Nc1nc(-c2cccnc2)cs1 | inactive
CC(C)(NC(=O)Nc1ccccc1Cl)C(=O)N1CCC(C(=O)O)CC1 | inactive
O=C(NC1CCCc2c1cnn2-c1ccc(O)cc1)c1ccccn1 (stereo not drawn) | 1.2 nM (active)
O=C(Nc1cccc2c1cnn2-c1ccc(F)cc1)c1ccccn1 | inactive
CCOC(=O)C1CCN(C(=O)C2(NC(=O)Nc3ccc(F)cc3F)CCCCC2)CC1 | inactive
COc1cccc(-n2ncc3c2CCCC3NC(=O)c2ccccn2)c1 (stereo not drawn) | 3.7 nM (active)
CCOc1ccc(CCNC(=O)C2(c3ccccc3)CC2)cc1OCC | inactive
CCOC(=O)C1CCN(C(=O)C(C)(C)NC(=O)Nc2cccc(OC)c2)CC1 | inactive
CCOc1ccc(CCNC(=O)c2cc3sccc3n2CCN2CCOCC2)cc1OCC | 148 nM (active)
O=C(NC1CCCc2c1cnn2-c1ccc(F)cc1F)c1cccs1 (stereo not drawn) | 14.8 nM (active)
O=C(NC1CCCc2c1cnn2-c1ccc(F)cc1F)C1CCCCC1 (stereo not drawn) | inactive
CCn1c(C(=O)NCCc2ccc(OC)c(OC)c2)cc2sccc21 | inactive
CCOc1ccc(CCNC(=O)c2cc3sccc3n2Cc2ccccn2)cc1OCC | 29.6 nM (active)
CC1(C)CCC(c2ccc(Cl)cc2)=C(CN2CCN(c3ccc(C(=O)NS(=O)(=O)c4ccc(N[C@H](CCN5CCOCC5)CSc5ccccc5)c(S(=O)(=O)C(F)(F)F)c4)cc3)CC2)C1 | 526 nM (active)
